Results on 49 molecules are retold here after ChEMBL document CHEMBL3988442, “University of Dundee, Small-Polar-MMV Screening Library” (2021).

In experiment [1] the target is T1, Aspartate--tRNA(Asp/Asn) ligase (Mycobacterium tuberculosis (strain ATCC 25618 / H37Rv)) (UniProt P9WFW3). Note: in the data most compounds retested in dose-response had high values.
T1 sequence (whole entry): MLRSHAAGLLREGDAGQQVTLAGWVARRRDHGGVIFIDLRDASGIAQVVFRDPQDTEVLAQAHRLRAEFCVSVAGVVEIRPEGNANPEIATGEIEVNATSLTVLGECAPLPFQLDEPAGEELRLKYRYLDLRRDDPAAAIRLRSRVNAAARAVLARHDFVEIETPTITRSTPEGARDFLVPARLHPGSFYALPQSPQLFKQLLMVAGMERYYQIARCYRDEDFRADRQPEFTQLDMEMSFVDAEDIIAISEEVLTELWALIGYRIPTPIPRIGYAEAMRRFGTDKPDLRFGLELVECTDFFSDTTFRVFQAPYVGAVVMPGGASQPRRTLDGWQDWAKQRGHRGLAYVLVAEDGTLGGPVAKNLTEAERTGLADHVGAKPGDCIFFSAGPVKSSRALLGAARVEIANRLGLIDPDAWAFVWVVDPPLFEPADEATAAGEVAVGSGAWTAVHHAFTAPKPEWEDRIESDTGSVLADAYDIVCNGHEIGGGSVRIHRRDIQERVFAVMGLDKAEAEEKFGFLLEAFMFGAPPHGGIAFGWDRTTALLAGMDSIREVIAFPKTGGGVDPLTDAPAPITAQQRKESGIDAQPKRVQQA
In words: Assay for Asp RNA synthetase-1 from Mycobacterium tuberculosis. The arrangement: scale not given: direction of the effect not stated beside the values. Conditions: 30 µM. The format is functional.

The target in experiment [2] is Shiga toxin 2 (Escherichia coli O157:H7) (UniProt P09385+P09386). In words: E. coli 0.157:H7 Shiga Toxin SOP - stx2 screening assay. Format: functional. The arrangement: scale not given: direction of the effect not stated beside the values. The following applies: 30 µM.

On to `CCc1nc(C(=O)NCc2ccc(N3CCNC(=O)C3)c(F)c2)c[nH]1`, for which the results for the Percent Effect in experiment [1] and in experiment [2] were 2.49% and -51.1%, respectively.
In the same order, the values of `CC(C)c1nn(C)c(N2CCOCC2)c1CNCCS(C)(=O)=O` are -2.08% and -5.89%.
The matching figures for `Cc1cc(NCc2cc3n(n2)CCCN(S(C)(=O)=O)C3)ncn1`: -7.29% and 25.2%.
The matching figures for `CCc1ccc(O)c(C(=O)NC2CCN(C(=O)OC)CC2)c1`: -2.88% and -48.7%.
Take `Cc1nnc(CN2CCN(CC(O)c3cccc(F)c3)CC2)n1C` (stereo not drawn): the Percent Effect in experiment [1] is -0.288%; in experiment [2], 18.7%.
Regarding `Cc1ccc(S(=O)(=O)NC(=O)c2c(C)noc2C(C)C)cc1C`, the Percent Effect in experiment [1] was 1.59%; in experiment [2] it was 8.34%.
With `CC(C)Cc1noc(CN2CCN(c3nccs3)CC2)n1`, the Percent Effect in experiment [1] is -4.73%; in experiment [2], 11.6%.
As to `COc1ccc(CN2CCC3(CC2)CCN(CC(C)C)C3=O)cc1`, the Percent Effect in experiment [1] is -3.87%; in experiment [2] it was 3.87%.
With `Cn1nc(COc2cccnc2)c2c1CCN(c1cnccn1)C2`, the Percent Effect was 10.9% in experiment [1] and 7.98% in experiment [2].
`CS(=O)(=O)N1Cc2ccccc2C2(CCN(C(=O)c3ccno3)CC2)C1`: the Percent Effect was 1.46% in experiment [1] and -6.76% in experiment [2].
In the same order, the values of `O=C1NC(c2ccccc2)=N[C@@]12CC[C@@H]1CN(CC3CCOCC3)C[C@@H]12` are 1.31% and -0.652%.
For the molecule `Cc1cccnc1CNc1cc(N2CCCC2CO)ncn1` (stereo not drawn), the values for the Percent Effect in experiment [1] and in experiment [2] were -4.52% and -6.27%, respectively.
The matching figures for `Cc1ccc2c(n1)N(C)CCN(C(=O)C1CC1)C2`: 9.78% and -13.9%.
The matching figures for `O=C(CCc1cc2n(n1)CCCN(C(=O)c1cccnc1)C2)NC1CC1`: -2.01% and -9.98%.
Consider `CCC(C)N(C)S(=O)(=O)c1ccc(CCNC(C)=O)s1` (stereo not drawn), for which the values for the Percent Effect in experiment [1] and in experiment [2] were 0.0557% and -17%, respectively.
The matching figures for `Cn1cc(CN2C[C@@H]3COC[C@]3(C(=O)NCc3ccccn3)C2)cn1`: 3.06% and -15%.
The matching figures for `O=C(c1ccccn1)N1C[C@@H]2CC[C@H](C1)N(C(=O)CCc1cccs1)C2`: 12% and -22%.
In the same order, the values of `Cc1cnn(CC(C)NCc2csc(-c3cnn(C)c3)n2)c1` (stereo not drawn) are 1.91% and -23.5%.
For `Cc1nc(CN2C(=O)CC[C@@H]3[C@H]2CCN3C(=O)NC2CC2)cs1`, the results for the Percent Effect in experiment [1] and in experiment [2] were -0.474% and -11.4%, respectively.
With `CC(C)n1ncc2c1NC(=O)CC21C(=O)Nc2c(Cl)cc(Cl)cc21` (stereo not drawn), the Percent Effect was 0.842% in experiment [1] and 1.79% in experiment [2].
The matching figures for `CC(CN1CCOCC1)NC(=O)NCc1ccc(Cl)s1` (stereo not drawn): 2.25% and -2.94%.
The matching figures for `Cc1cc(N2CCN(C(=O)c3cc(Cl)c[nH]3)CC2)nc(N)n1`: 3.4% and -96.7%.
Turning to `O=C(CCc1ccccc1)N1CCn2cc(Cn3cncn3)nc2C1`, the results for the Percent Effect in experiment [1] and in experiment [2] were -1.12% and -10%, respectively.
The matching figures for `CN(Cc1cccc(F)c1)C(=O)CN1CCOC(Cn2cccn2)C1` (stereo not drawn): -0.139% and 0.15%.
The matching figures for `Cc1c(F)cccc1CN1CCn2nc(CNC(=O)N(C)C)cc2C1`: 0.386% and -49.9%.
The matching figures for `CCc1c(C)nc2cc(C3CCN(Cc4ccccc4F)C3)nn2c1O` (stereo not drawn): 4.45% and -125%.
Consider `Cc1cnn(CC2CCCN2C(=O)c2cc3c(F)cccc3[nH]2)c1` (stereo not drawn), for which the Percent Effect in experiment [1] is 4.86%; in experiment [2] it was -37.3%.
The matching figures for `CC1CN(C)c2ccccc2CN1C(=O)c1ccc[nH]1` (stereo not drawn): 4.95% and -9.14%.
In the same order, the values of `Cn1cc(NS(=O)(=O)c2ccc(OC(F)(F)F)cc2)ccc1=O` are 51.5% and -3.73%.
In the same order, the values of `O=C(O)[C@@H]1CN(C(=O)c2ccc3[nH]nnc3c2)C[C@H]1c1cccc(F)c1` are -0.0228% and -15.6%.
Turning to `Cc1cnn(CC2CCCCN2C(=O)c2cc(Cl)c[nH]2)c1` (stereo not drawn), the Percent Effect was 1.83% in experiment [1] and -31.9% in experiment [2].
Turning to `O=C1N(c2cccc(Cl)c2)Cc2nc(=O)n(Cc3cccc(F)c3)n21`, the values for the Percent Effect in experiment [1] and in experiment [2] were 6.56% and -11.3%, respectively.
On to `Cc1cc(C2CCCN(C(=O)c3c(C)noc3C)C2)n[nH]1` (stereo not drawn), for which the Percent Effect in experiment [1] is -1.62%; in experiment [2] it was 8.79%.
The matching figures for `COc1ncccc1CNC(=O)c1cccnc1O`: -1.39% and -17.1%.
The matching figures for `N#CC1(C(=O)N2CCN(Cc3ccon3)CC2)CCC1`: -1.89% and 3.73%.
The matching figures for `CN(C)CC(=O)N1CCC2(CC(=O)N(c3cccc(C#N)c3)C2)C1` (stereo not drawn): 7.58% and 1.05%.
Turning to `COC(=O)C1CCN(C(=O)CN2CCN(c3cccc(C)c3)CC2)CC1`, the Percent Effect in experiment [1] is -0.137%; in experiment [2] it was -48.5%.
In the same order, the values of `c1ccc(Cn2ccnc2CN2CCOC(Cn3cccn3)C2)cc1` (stereo not drawn) are -3.22% and 8.78%.
The matching figures for `CCNC(=O)c1nnn(Cc2ccccc2)c1OC`: 0.29% and -14.9%.
For `Cc1noc(C)c1CN1CCN(Cc2ccncc2)c2ncccc2C1`, the Percent Effect in experiment [1] was -2.02%; in experiment [2], 8.32%.
In the same order, the values of `Cn1nc2c(cc1=O)CN(Cc1nc(C(C)(C)C)no1)CC2` are 50.6% and 0.187%.
The matching figures for `O=S(=O)(c1cccs1)N1CCCn2cnc(CN3CCCC3)c2C1`: 6.2% and -4.47%.
In the same order, the values of `CC(C)C(NC(=O)NCCNc1ccccn1)c1cccs1` (stereo not drawn) are 7.74% and 3.04%.
For `Cc1nc(CN2CCN(C(=O)COCc3ccccc3)CC2)no1`, the Percent Effect is -0.353% in experiment [1] and -1.66% in experiment [2].
The matching figures for `O=C(CCn1ccccc1=O)Nc1ccc(I)cc1`: 8.05% and -26.1%.
In the same order, the values of `O=C(NCC1CC1)[C@H]1C[C@@H]2CCN(Cc3nccs3)C[C@@H]2O1` are -3.13% and 0.967%.
For `Cn1cc(NC(=O)N2CCC(NS(C)(=O)=O)CC2)ccc1=O`, the Percent Effect in experiment [1] is 57.4%; in experiment [2], -31.1%.
The matching figures for `CCc1nc(CN2CCN(C(=O)COCc3ccccc3)CC2)no1`: -1.88% and 2.35%.
The matching figures for `Cc1ccc(CS(=O)(=O)N2CC[C@H]3[C@H]2CCN3C)cc1`: -3.51% and -4.23%.
